Test results taken from the supplement of paper PMC8728848.
The full list was thinned out, with the strongest signals kept by preference.

Assays:
Test in all cases: glycan array binding signal (z-score within array); higher = stronger binding
Settings in all cases: glycan notation: IUPAC condensed, linker removed
[1] = biological target: GalNAc(a1-3)GalNAc(b1-3)Gal(a1-4)Gal(b1-4)Glc
In short: (§1)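 Arrays were curated from the Consortium for Functional Glycomics database, 3228 in total, and kept only where the protein sequence was available. Binding is expressed as a within-array Z-score. This score was averaged across arrays of the same protein sequence at different concentrations or buffers and across linkers, and negative values can be read as non-binding.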

[2] = biological target: GalNAc(b1-3)Gal
In short: as §1

[3] = biological target: GalNAc(b1-3)GlcNAc
In short: as §1

[4] = biological target: GalNAc(b1-4)GlcNAc
In short: as §1

[5] = biological target: GalNAc(b1-4)GlcNAc(b1-3)GalNAc(b1-4)GlcNAc
In short: as §1

[6] = biological target: GalNAc(b1-4)GlcNAc6S
In short: as §1

[7] = biological target: Glc(a1-6)Glc(a1-6)Glc(a1-6)Glc
In short: as §1

[8] = biological target: Glc(b1-6)Glc
In short: as §1

[9] = biological target: GlcA(b1-3)Gal
In short: as §1

[10] = biological target: GlcA(b1-3)GlcNAc
In short: as §1

[11] = biological target: GlcNAc(b1-3)Gal(b1-4)GlcNAc(b1-3)Gal(b1-4)GlcNAc(b1-3)Gal(b1-4)GlcNAc(b1-3)Gal(b1-4)GlcNAc(b1-2)[GlcNAc(b1-3)Gal(b1-4)GlcNAc(b1-3)Gal(b1-4)GlcNAc(b1-3)Gal(b1-4)GlcNAc(b1-3)Gal(b1-4)GlcNAc(b1-6)]Man(a1-6)[GlcNAc(b1-3)Gal(b1-4)GlcNAc(b1-3)Gal(b1-4)GlcNAc(b1-3)Gal(b1-4)GlcNAc(b1-3)Gal(b1-4)GlcNAc(b1-2)Man(a1-3)]Man(b1-4)GlcNAc(b1-4)[Fuc(a1-6)]GlcNAc
In short: as §1

[12] = biological target: GlcNAc(b1-3)Gal(b1-4)GlcNAc(b1-6)[Gal(b1-3)]GalNAc
In short: as §1

[13] = biological target: GlcNAc(b1-6)GalNAc
In short: as §1

[14] = biological target: Man(a1-2)Man(a1-2)Man(a1-3)Man
In short: as §1

[15] = biological target: Man(a1-3)[Man(a1-6)]Man(a1-6)[Man(a1-2)Man(a1-3)]Man(b1-4)GlcNAc(b1-4)GlcNAc
In short: as §1

[16] = biological target: Neu5Ac(a2-3)Gal(b1-3)GlcNAc(b1-3)Gal(b1-4)GlcNAc
In short: as §1

[17] = biological target: Neu5Ac(a2-3)Gal(b1-3)[Fuc(a1-4)]GlcNAc
In short: as §1

[18] = biological target: Neu5Ac(a2-3)Gal(b1-4)GlcNAc(b1-2)Man
In short: as §1

[19] = biological target: Neu5Ac(a2-3)Gal(b1-4)GlcNAc(b1-3)Gal
In short: as §1

[20] = biological target: Neu5Ac(a2-3)Gal(b1-4)GlcNAc(b1-3)Gal(b1-4)GlcNAc(b1-2)Man(a1-3)[Neu5Ac(a2-3)Gal(b1-4)GlcNAc(b1-3)Gal(b1-4)GlcNAc(b1-2)Man(a1-6)]Man(b1-4)GlcNAc(b1-4)GlcNAc
In short: as §1

[21] = biological target: Neu5Ac(a2-3)Gal(b1-4)[Fuc(a1-3)]GlcNAc(b1-3)Gal(b1-4)GlcNAc
In short: as §1

[22] = biological target: Neu5Ac(a2-3)Gal(b1-4)[Fuc(a1-3)]GlcNAc(b1-6)[Gal(b1-3)]GalNAc
In short: as §1

[23] = biological target: Neu5Ac(a2-6)Gal(b1-4)GlcNAc(b1-2)Man
In short: as §1

[24] = biological target: Neu5Ac(a2-6)Gal(b1-4)GlcNAc(b1-2)Man(a1-6)[Gal(b1-4)GlcNAc(b1-2)Man(a1-3)]Man(b1-4)GlcNAc(b1-4)GlcNAc
In short: as §1

[25] = biological target: Neu5Ac(a2-8)Neu5Ac(a2-8)Neu5Ac(a2-3)[Gal(b1-3)GalNAc(b1-4)]Gal(b1-4)Glc
In short: as §1

[26] = biological target: Neu5Ac(b2-6)GalNAc
In short: as §1

B1: MGL2 (Mus musculus), Q8JZN1 (protein)
chain: MTMRYENFQNLEREEKNQEMRNGDKKGGMESPKFALIPSQSFLWRILSWTHLLLFSLGLSLLLLVVISVIGSQNSQLRRDLGTLRAILDNTTSKIKAEFQSLDSRADNFEKGISSLKVDVEDHRQELQAGRDLSQKVTSLESTLEKREQALKTDLSDLTDHVQQLETDLKALTCQLANLKNNGSEVACCPLHWTEHEGSCYWFSESEKSWPEADKYCRLENSHLVVVNSLEEQNFLQNRLANVLSWMGLTDQNGPWRWVDGTDFDKGFKNWRPLQPDNWHGHMLGGGEDCAHFSYDGRWNDDVCQRHYHWICETELGKASSAHSPQLIASVP
glycan array binding signal (z-score) [1]: -0.259
glycan array binding signal (z-score) [2]: 4.95
glycan array binding signal (z-score) [3]: 8.82
glycan array binding signal (z-score) [4]: 5.73
glycan array binding signal (z-score) [5]: 2.48
glycan array binding signal (z-score) [6]: 3.46
glycan array binding signal (z-score) [7]: 0.014
glycan array binding signal (z-score) [8]: -0.253
glycan array binding signal (z-score) [9]: -0.219
glycan array binding signal (z-score) [10]: 0.307
glycan array binding signal (z-score) [11]: -0.062
glycan array binding signal (z-score) [12]: -0.047
glycan array binding signal (z-score) [13]: 6.85
glycan array binding signal (z-score) [14]: -0.161
glycan array binding signal (z-score) [15]: -0.006
glycan array binding signal (z-score) [16]: -0.274
glycan array binding signal (z-score) [17]: -0.173
glycan array binding signal (z-score) [18]: -0.034
glycan array binding signal (z-score) [19]: -0.3
glycan array binding signal (z-score) [20]: 0.166
glycan array binding signal (z-score) [21]: -0.189
glycan array binding signal (z-score) [22]: -0.139
glycan array binding signal (z-score) [23]: -0.19
glycan array binding signal (z-score) [24]: -0.174
glycan array binding signal (z-score) [25]: -0.194
glycan array binding signal (z-score) [26]: -0.176
